Data reported in the supplement of paper PMC10849652.
Targets with a hit are over-represented here; the source holds about 8,800 in all. About 0.5% of all pairs of compound and target were hits. A number with no mark means an inactive call.

How the values were obtained:
Experiment in all cases: log2 fold change, soluble protein after heating vs DMSO (PISA); higher = thermal stabilisation; K562 lysate, 10 uM; active = over 0.2 and 3.5 SD of the protein, either way, in both replicates (recomputed)
[1] = compound: NCC(=O)Nc1ccc(-n2nc(C(F)(F)F)cc2-c2ccc3c(ccc4ccccc43)c2)cc1
Method in brief: (§1)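 A 30 min treatment with 10 μM compound was applied to crude K562 extract at 1 mg/mL protein in PBS pH 7.4 with 1 mM MgCl2. Heating for 3 min spanned 48°C-58°C, after which aliquots were pooled, adjusted to 0.5% NP-40 at 4°C and spun at 21,000xg for 90 min. TMTpro 16plex LC-MS/MS of the supernatant, with channel sums equalised, gave values recorded as log-two fold change in thermal stability against solvent controls, from duplicates.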

vorinostat = compound: O=C(CCCCCCC(=O)Nc1ccccc1)NO [vorinostat]
Method in brief: as §1

silmitasertib = compound: O=C(O)c1ccc2c(c1)nc(Nc1cccc(Cl)c1)c1ccncc12 [silmitasertib]
Method in brief: as §1

[2] = compound: O=C1NC(=O)C(c2cnc3ccccn23)=C1c1cn2c3c(cc(F)cc13)CN(C(=O)N1CCCCC1)CC2
Method in brief: as §1

entospletinib = compound: c1cn2cc(-c3ccc4cn[nH]c4c3)nc(Nc3ccc(N4CCOCC4)cc3)c2n1 [entospletinib]
Method in brief: as §1

CEP152 (UniProt O94986)
UniProt O94986, sequence (O94986 whole entry, looked up): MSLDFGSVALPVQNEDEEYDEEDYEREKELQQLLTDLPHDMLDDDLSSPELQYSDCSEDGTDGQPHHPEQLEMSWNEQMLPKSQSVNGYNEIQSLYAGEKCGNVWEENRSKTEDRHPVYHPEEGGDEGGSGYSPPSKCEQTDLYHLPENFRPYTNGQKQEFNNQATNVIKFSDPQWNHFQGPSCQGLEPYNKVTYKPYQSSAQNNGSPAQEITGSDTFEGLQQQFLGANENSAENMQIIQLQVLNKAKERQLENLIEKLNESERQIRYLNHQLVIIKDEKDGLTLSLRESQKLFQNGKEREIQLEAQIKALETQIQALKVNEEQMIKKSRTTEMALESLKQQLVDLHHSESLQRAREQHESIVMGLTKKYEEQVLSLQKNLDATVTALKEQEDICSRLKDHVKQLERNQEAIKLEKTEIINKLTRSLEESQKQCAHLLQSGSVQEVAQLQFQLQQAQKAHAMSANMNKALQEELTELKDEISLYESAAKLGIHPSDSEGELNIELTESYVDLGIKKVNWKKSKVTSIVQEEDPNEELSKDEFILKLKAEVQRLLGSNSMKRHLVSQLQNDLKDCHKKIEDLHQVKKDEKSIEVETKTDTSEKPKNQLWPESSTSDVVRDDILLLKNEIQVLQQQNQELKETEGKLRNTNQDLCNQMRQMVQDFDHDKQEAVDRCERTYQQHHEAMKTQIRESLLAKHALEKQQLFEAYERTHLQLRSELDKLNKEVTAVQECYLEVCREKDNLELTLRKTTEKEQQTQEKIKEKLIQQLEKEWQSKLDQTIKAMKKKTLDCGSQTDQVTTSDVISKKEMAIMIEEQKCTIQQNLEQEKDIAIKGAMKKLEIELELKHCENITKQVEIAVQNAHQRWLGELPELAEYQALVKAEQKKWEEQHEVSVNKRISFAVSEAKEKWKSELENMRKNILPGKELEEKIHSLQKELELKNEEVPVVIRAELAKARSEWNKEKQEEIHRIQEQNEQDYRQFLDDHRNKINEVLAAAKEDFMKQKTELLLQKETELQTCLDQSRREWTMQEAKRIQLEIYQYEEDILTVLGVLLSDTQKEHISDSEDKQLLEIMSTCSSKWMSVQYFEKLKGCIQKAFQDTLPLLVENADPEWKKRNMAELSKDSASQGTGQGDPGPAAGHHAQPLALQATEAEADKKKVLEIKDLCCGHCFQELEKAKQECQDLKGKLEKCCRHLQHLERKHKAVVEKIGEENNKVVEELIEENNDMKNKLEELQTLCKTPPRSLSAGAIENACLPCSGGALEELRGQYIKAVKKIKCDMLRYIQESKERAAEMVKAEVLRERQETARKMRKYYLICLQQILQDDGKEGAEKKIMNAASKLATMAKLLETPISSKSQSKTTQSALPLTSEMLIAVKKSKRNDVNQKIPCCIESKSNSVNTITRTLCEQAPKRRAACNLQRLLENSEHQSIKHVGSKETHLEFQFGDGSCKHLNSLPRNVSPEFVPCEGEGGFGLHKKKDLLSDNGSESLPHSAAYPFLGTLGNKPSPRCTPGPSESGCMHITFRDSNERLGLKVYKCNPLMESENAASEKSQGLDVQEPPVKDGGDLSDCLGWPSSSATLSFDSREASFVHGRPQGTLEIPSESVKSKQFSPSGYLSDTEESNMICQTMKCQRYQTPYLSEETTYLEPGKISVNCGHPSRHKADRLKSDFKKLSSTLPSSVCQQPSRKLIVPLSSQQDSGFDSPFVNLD
log2 fold change [1]: 0.025
log2 fold change (vorinostat): -0.167
log2 fold change (silmitasertib): 0.039
log2 fold change [2]: 0.089
log2 fold change (entospletinib): -0.04

CDC14A isoform 2 (UniProt Q9UNH5)
UniProt Q9UNH5, sequence (Q9UNH5 whole entry, looked up): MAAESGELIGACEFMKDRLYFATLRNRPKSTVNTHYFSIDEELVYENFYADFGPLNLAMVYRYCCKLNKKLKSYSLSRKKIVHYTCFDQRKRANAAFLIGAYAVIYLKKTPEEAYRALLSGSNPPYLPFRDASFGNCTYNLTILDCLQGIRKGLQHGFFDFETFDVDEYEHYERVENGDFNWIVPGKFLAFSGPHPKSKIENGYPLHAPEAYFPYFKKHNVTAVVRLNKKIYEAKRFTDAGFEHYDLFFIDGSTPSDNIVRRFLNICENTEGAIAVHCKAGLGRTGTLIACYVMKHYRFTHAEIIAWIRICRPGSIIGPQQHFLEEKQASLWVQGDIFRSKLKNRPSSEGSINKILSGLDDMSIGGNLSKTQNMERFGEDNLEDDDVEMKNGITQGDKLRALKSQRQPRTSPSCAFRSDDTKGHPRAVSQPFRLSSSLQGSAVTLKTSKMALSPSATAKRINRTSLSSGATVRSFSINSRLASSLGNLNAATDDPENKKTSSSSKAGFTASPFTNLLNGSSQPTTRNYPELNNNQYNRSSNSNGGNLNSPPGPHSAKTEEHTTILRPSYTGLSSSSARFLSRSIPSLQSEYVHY
log2 fold change [2]: -0.11

C8orf88 (UniProt P0DMB2)
UniProt P0DMB2, sequence (P0DMB2 whole entry, looked up): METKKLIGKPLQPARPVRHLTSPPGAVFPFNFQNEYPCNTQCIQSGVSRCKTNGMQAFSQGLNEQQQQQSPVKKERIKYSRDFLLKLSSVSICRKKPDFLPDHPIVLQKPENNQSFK
log2 fold change (vorinostat): -0.455 (active)
log2 fold change (silmitasertib): 0.056
log2 fold change [2]: 0.024

ATG4D (UniProt Q86TL0)
log2 fold change [2]: 0.117
log2 fold change (entospletinib): 0.004

CDC25A (UniProt P30304)
UniProt P30304, sequence (P30304 whole entry, looked up): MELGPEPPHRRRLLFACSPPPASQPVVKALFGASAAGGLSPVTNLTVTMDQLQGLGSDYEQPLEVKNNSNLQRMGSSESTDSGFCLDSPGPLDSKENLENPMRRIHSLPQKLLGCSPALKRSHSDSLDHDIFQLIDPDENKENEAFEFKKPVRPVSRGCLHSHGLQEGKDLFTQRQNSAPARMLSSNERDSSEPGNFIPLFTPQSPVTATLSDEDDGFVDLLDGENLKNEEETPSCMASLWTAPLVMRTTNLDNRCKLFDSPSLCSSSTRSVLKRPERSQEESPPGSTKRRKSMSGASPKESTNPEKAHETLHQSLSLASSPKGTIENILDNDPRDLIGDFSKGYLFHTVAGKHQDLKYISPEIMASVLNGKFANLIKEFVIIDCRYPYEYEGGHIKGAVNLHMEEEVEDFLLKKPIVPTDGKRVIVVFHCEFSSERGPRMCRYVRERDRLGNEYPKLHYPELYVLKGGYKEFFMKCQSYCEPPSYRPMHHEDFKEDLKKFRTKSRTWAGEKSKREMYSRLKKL
log2 fold change (vorinostat): -1.01 (active)
log2 fold change (silmitasertib): 0.084
log2 fold change [2]: -0.172
